This is an account of results in PubChem BioAssay (EPA / NIEHS).

Calls of active or inactive are those of the source. How the source made its calls: active means hit-call score of the fitted dose curve at least 0.9, where 1 is the maximum; inactive means score below 0.9.

A short description of the assay: ATG_GRE_CIS: Attagene CIS-FACTORIAL HepG2 Assay for human Glucocorticoid Response Elements (GRE) (AID 2282947). Conditions: HepG2 GRE cis-reporter, Attagene multiplex mRNA; actives raise or lower the signal. On the procedure:
ATG_CIS is a cell-based, multiplexed-readout assay that uses HepG2, a human liver cell line, with measurements taken at 24 hours after chemical dosing in a 24-well plate.ATG_GRE_CIS is one of 52 assay component(s) measured or calculated from the ATG_CIS assay. It is designed to make measurements of mRNA induction, a form of inducible reporter, as detected with fluorescence intensity signals by Reverse transcription polymerase chain reaction (RT-PCR) and Capillary electrophoresis technology.Data from the assay component ATG_GRE_CIS was analyzed into 1 assay endpoint. This assay endpoint, ATG_GRE_CIS, was analyzed with bidirectional fitting relative to DMSO as the negative control and baseline of activity. Using a type of inducible reporter, measures of mRNA for gain or loss-of-signal activity can be used to understand the reporter gene at the transcription factor-level as they relate to the gene NR3C1. Furthermore, this assay endpoint can be referred to as a primary readout, because this assay has produced multiple assay endpoints where this one serves a reporter gene function. To generalize the intended target to other relatable targets, this assay endpoint is annotated to the nuclear receptor intended target family, where the subfamily is steroidal.
Human liver HepG2 cells are transiently transfected with multiple reporter transcription units (MRTUs) in 6-well plates using FuGene 6 reagent (Roche; 3 ml FuGene/1 mg DNA). The MRTU constructs are regulated by a cis-regulating element (promoter). […] A major difference between the CIS and TRANS system is that in CIS activities of endogenous TFs are measured, whereas the TRANS assay evaluates changes in activities of exogenous, chimeric NR-Gal4 proteins. […] At the end of 24 hour incubation, total RNA was isolated using TriZol reagent (Invitrogen). The isolated RNA is then reverse-transcribed using oligo(dT) primer and Mo-MLV reverse transcriptase (Invitrogen) with DNAse I (Ambion) treatment for 30 min. The one-tenth of the produced cDNA was amplified by PCR using Taq DNA polymerase (Invitrogen) and two reporter sequence-specific primers. The PCR products were fluorescently labeled by primer extension with 6-arboxyfluorescein (6-FAM) 5'-labeled reporter sequence-specific primer (2 min at 95 C, 20 s at 68 C and 10 min at 72 C) and these products were digested with 5U of HpaI (New England Biolabs) for 2h at 37 C. The fragments were purified using Qiaquick PCR columns (Qiagen), analyzed on an ABI 3130xL genetic analyzer (Applied Biosystems) with peak positions identified by using a set of X-rhodamine (ROX)-labeled MapMarker1000 molecular weight standards (BioVentures). The raw capillary electrophoresis data was processed using Attagraph software (Attagene).
On to `CCCCCCC(O)CCCCCCCCCCC(=O)O` (stereo not given), for which the result was inactive.
Consider `CCCCCCCC(=O)OCCCCCC`, for which the outcome was inactive.
Consider `CCCCCCCCCCCCS(=O)(=O)Cl`, for which the outcome was inactive.
The same measure for `CCCC(=O)c1ccccc1`: “inactive”; for `CCCCC1CCC(O)CC1` (stereo not given): “inactive”.
`IC(I)I`: the molecule was called inactive.
As to `O=P(O)(O)O`, the molecule was classed as inactive.
`CCCCCCCCN1CCCC1=O`: the molecule was called inactive.
For `C=C(C)C1CC=C(C)C(=O)C1` (stereo not given), the molecule was classed as inactive.
For `CCCCCCC(CO)CCCC` (stereo not given), the molecule was called inactive.
As to `CCCCCCCCCCCCCCCC(=O)OC/C=C(C)/C=C/C=C(C)/C=C/C1=C(C)CCCC1(C)C`, the result was inactive.
Turning to `CCCCCCCCCCCCCCN(CCO)CCO`, the molecule was classed as inactive.
`CCCCCCCC/C=C\CCCCCCCC(=O)OCC`: the result was inactive.
On to `CC[N+](C)(CC)CC`, for which the molecule was classed as inactive.
`COc1cc(Cl)c(OC)cc1N`: the molecule was called inactive.
For the molecule `CC=CC=CCOC(=O)C(C)C`, the molecule was called inactive.
As for `CCCC[O][Al]([O]CCCC)[O]CCCC`, the entry is “inactive”.
As for `CCOc1ccc(N=Nc2ccc(C=Cc3ccc(N=Nc4ccc(OCC)cc4)cc3S(=O)(=O)O)c(S(=O)(=O)O)c2)cc1`, the molecule was called inactive.
For `CC(C)CCCCCCCCCCCCCCC(=O)O`, the molecule was called inactive.
With `C=CC(=O)OCCCC`, the call was inactive.
`CCC(Cl)C(Cl)C(Cl)CC(Cl)C(Cl)C(C)Cl` (stereo not given): the result was inactive.
For `COc1cc(C(C)C)ccc1C`, the molecule was classed as inactive.
The same measure for `CC1=CC[C@@]23C[C@@H]1C(C)(C)[C@@H]2CC[C@H]3C`: “inactive”; for `C1=CC2C3C=CC(C3)C2C1` (stereo not given): “inactive”; for `CCCC(O)C(O)CO` (stereo not given): “inactive”.
`Nc1ccccc1[N+](=O)[O-]`: the molecule was classed as inactive.
Take `CCO/C=C1\N=C(c2ccccc2)OC1=O`: the outcome was inactive.
The same measure for `Cc1c(C2(c3cc(Br)c(O)c(Br)c3C)OS(=O)(=O)c3ccccc32)cc(Br)c(O)c1Br`: “inactive”.
As for `COC(=O)c1ccc(OC)cc1`, the entry is “inactive”; as for `Cc1ccc2c(c1)C(=O)OC2=O`, “inactive”.
As to `C=Cc1ccncc1`, the molecule was called inactive.
Turning to `Clc1ccc(C(c2ccccc2Cl)C(Cl)Cl)cc1` (stereo not given), the call was inactive.
The same measure for `Nc1ccn([C@H]2CS[C@@H](CO)O2)c(=O)n1`: “inactive”; for `C[C@H]1C[C@@H](O)CC(C)(C)C1`: “inactive”.
The same measure for `CCCCCCCCCCCCN1CCCCCC1=O`: “inactive”; for `CCN(CCC#N)c1ccc(N=Nc2ccc([N+](=O)[O-])cc2)cc1`: “inactive”; for `CC(=O)NCCO`: “inactive”.
On to `CN1CCOCC1`, for which the outcome was inactive.
As to `CCCCCc1ccco1`, the call was inactive.
With `Cc1occc(=O)c1OC(=O)C(C)C`, the call was inactive.
